The panel holds about 83,000 compounds, 20% with a hit somewhere; the sample as a whole holds those more often.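 Single-concentration screen, 48 h exposure, 96-well plates. Endpoint: percent growth. Below 10 = active.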 Activity calls are given as the source filed them.
Experiments:
Assay in all cases: NCI-60 one-dose screen, 48 h (100 = growth as untreated, 0 = no growth, -100 = all killed)
Conditions in all cases: 10 µM unless noted
SK-MEL-2 melanoma = test system: SK-MEL-2 melanoma
EKVX NSCLC = test system: EKVX NSCLC
SN12C renal = test system: SN12C renal
UO-31 renal = test system: UO-31 renal
TK-10 renal = test system: TK-10 renal
ACHN renal = test system: ACHN renal
CAKI-1 renal = test system: CAKI-1 renal
A498 renal = test system: A498 renal
CCRF-CEM leukemia = test system: CCRF-CEM leukemia
MOLT-4 leukemia = test system: MOLT-4 leukemia

Measured: growth

N#CC1CCc2c(c(-c3cn[nH]c3C(F)(F)F)nc3c(F)cc4[nH]ncc4c23)C1 (stereo not given)
inactive: EKVX NSCLC 57.4% | SN12C renal 25.7% | UO-31 renal 56.8% | TK-10 renal 19.4% | ACHN renal 62.9% | CAKI-1 renal 25.6% | CCRF-CEM leukemia 29.2% | MOLT-4 leukemia 19.8%
active: SK-MEL-2 melanoma -34.6% | A498 renal -23.3%

CCc1nc2c(=O)[nH]cnc2o1
inactive: SK-MEL-2 melanoma 113% | EKVX NSCLC 104% | SN12C renal 109% | UO-31 renal 75.7% | TK-10 renal 108% | ACHN renal 105% | CAKI-1 renal 100% | A498 renal 102% | CCRF-CEM leukemia 108% | MOLT-4 leukemia 108%

C#CCn1cnc2c(Nc3cccc(NC(=O)C=C)c3)ncnc21
inactive: SK-MEL-2 melanoma 84.1% | EKVX NSCLC 84.8% | SN12C renal 83.4% | UO-31 renal 42.3% | TK-10 renal 93.3% | ACHN renal 69.1% | CAKI-1 renal 82.1% | A498 renal 80.5% | CCRF-CEM leukemia 81.6% | MOLT-4 leukemia 71.2%

CC1=C(C(=O)OC(C)C)C(c2ccc3c(c2)OCO3)NC(=S)N1 (stereo not given)
inactive: SK-MEL-2 melanoma 102% | EKVX NSCLC 94.4% | SN12C renal 105% | UO-31 renal 84.5% | TK-10 renal 98.1% | ACHN renal 99.4% | CAKI-1 renal 93.8% | A498 renal 109% | CCRF-CEM leukemia 105% | MOLT-4 leukemia 110%

O=C(/C=C/c1cn(-c2ccccc2)nc1-c1ccc([N+](=O)[O-])cc1)c1ccc(Cl)cc1
inactive: SK-MEL-2 melanoma 96.2% | EKVX NSCLC 60.7% | SN12C renal 50.5% | UO-31 renal 41.2% | TK-10 renal 14.1% | ACHN renal 52.3% | CAKI-1 renal 31.9% | A498 renal 78.5% | CCRF-CEM leukemia 38% | MOLT-4 leukemia 38%

Cc1ccc(S(=O)(=O)N2CCCC2CO)cc1 (stereo not given)
inactive: SK-MEL-2 melanoma 96.3% | EKVX NSCLC 101% | SN12C renal 101% | UO-31 renal 94.2% | TK-10 renal 101% | ACHN renal 89.3% | CAKI-1 renal 85.6% | A498 renal 65.7% | CCRF-CEM leukemia 68.5% | MOLT-4 leukemia 98.8%

C=CCn1c(SCC(=O)Nc2ccc(C(=O)/C=C/c3ccc(Cl)cc3)cc2)nnc1-c1cc(-c2ccc(S(N)(=O)=O)cc2)nc2ccccc12
inactive: SK-MEL-2 melanoma 103% | EKVX NSCLC 94.6% | SN12C renal 90.2% | UO-31 renal 82.8% | TK-10 renal 99.9% | ACHN renal 98.1% | CAKI-1 renal 66.3% | A498 renal 89% | CCRF-CEM leukemia 54.2% | MOLT-4 leukemia 66.1%

Cc1oc(-c2ccc(Cl)cc2)nc1/C=C/C(=O)c1ccccc1
inactive: SK-MEL-2 melanoma 100% | EKVX NSCLC 95% | SN12C renal 95.6% | UO-31 renal 83.9% | TK-10 renal 122% | ACHN renal 101% | CAKI-1 renal 91.9% | A498 renal 101% | CCRF-CEM leukemia 97% | MOLT-4 leukemia 92.3%

COc1ccc(-c2nc3c(c(-c4ccccc4)nn3-c3ccccc3)c(-c3ccc(N4CCOCC4)cc3)c2C#N)cc1
inactive: SK-MEL-2 melanoma 106% | EKVX NSCLC 100% | SN12C renal 97.9% | UO-31 renal 103% | TK-10 renal 110% | ACHN renal 104% | CAKI-1 renal 93.7% | A498 renal 98.2% | CCRF-CEM leukemia 99.6% | MOLT-4 leukemia 94.4%

O=C1c2cccnc2C(=O)c2c1c(C(=O)NCCCN1CCCCC1)c1ccccn21
active: SK-MEL-2 melanoma -40.3% | EKVX NSCLC -100% | SN12C renal -65.1% | UO-31 renal -34.5% | TK-10 renal -1.12% | ACHN renal -45.2% | CAKI-1 renal -14.6% | A498 renal -78.1% | CCRF-CEM leukemia -25.6% | MOLT-4 leukemia -43.9%

CS(=O)(=O)C1=CN(CCO)C(=O)N2CCCN=C12
inactive: SK-MEL-2 melanoma 111% | EKVX NSCLC 100% | SN12C renal 99.7% | UO-31 renal 78% | TK-10 renal 109% | ACHN renal 103% | CAKI-1 renal 98% | A498 renal 88% | CCRF-CEM leukemia 114% | MOLT-4 leukemia 106%

N#Cc1cccc(-c2c(-c3ccc4ccccc4c3)oc3ccccc3c2=O)c1
inactive: SK-MEL-2 melanoma 59.1% | EKVX NSCLC 52.7% | SN12C renal 68.3% | UO-31 renal 51.4% | TK-10 renal 73.1% | ACHN renal 55.9% | CAKI-1 renal 45.5% | A498 renal 43.4% | CCRF-CEM leukemia 27.6% | MOLT-4 leukemia 31%

O=C(/C=C/c1ccccc1)c1cccc(OCCCOc2cccc(C(=O)/C=C/c3ccccc3)c2)c1
inactive: SK-MEL-2 melanoma 101% | EKVX NSCLC 103% | SN12C renal 94.2% | UO-31 renal 74.2% | TK-10 renal 107% | ACHN renal 102% | CAKI-1 renal 86.4% | A498 renal 92% | CCRF-CEM leukemia 76.5% | MOLT-4 leukemia 86.9%

Source: PubChem BioAssay (NCI)
